Data from the supplement of paper PMC8866396.
± gives the standard deviation of the averaged measurements.

How the values were obtained:
[1] = system: IL-6-GFP PC-9GR; experiment: cell viability (CCK-8 OD) relative to DMSO control (fraction of control); higher = more viable cells; settings: compound concentration: 10 uM; treatment time: 48 h
In short: (§1)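 PC-9 and PC-9GR lung cancer cells expressing lentiviral IL-6-GFP were plated at 3000 cells/well in 96-well plates and treated for 48 h with each library compound at a final 10 μM. Viability was determined by CCK-8 absorbance as a ratio of each well's optical density to the vehicle control well.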

[2] = system: IL-6-GFP PC-9; experiment: as above; settings: compound concentration: 10 uM; treatment time: 48 h
In short: as §1

Row | SMILES | cell viability [1] | cell viability [2]
1 | N#CC1(c2ccc(NC(=O)c3cccnc3NCc3ccncc3)cc2)CCCC1 [Apatinib] | 0.0432 ± 0.2 | 1.177 ± 0.0032
2 | COc1ccc2cc(C(C)C(=O)O)ccc2c1 (stereo unspecified) [Naproxen] | 1.5 ± 0.37 | 1.08 ± 0.16
3 | Nc1nnc(-c2cccc(Cl)c2Cl)c(N)n1 [Lamotrigine] | 1.12 ± 0.3 | 1.05 ± 0.16
4 | CC(=O)OC1(C(C)=O)CCC2C3C=C(Cl)C4=CC(=O)C5CC5C4(C)C3CCC21C (stereo unspecified) [Cyproterone Acetate] | 1.13 ± 0.092 | 1.2 ± 0.092
5 | CCCC(=O)OC1(C(=O)CCl)C(C)CC2C3CCC4=CC(=O)C=CC4(C)C3(F)C(=O)CC21C (stereo unspecified) [clobetasone butyrate] | 0.995 ± 0.17 | 0.99 ± 0.3
6 | COc1cc(CNC(=O)CCCC/C=C\C(C)C)ccc1O [Zucapsaicin] | 0.332 ± 0.62 | 1.22 ± 0.092
7 | C=C1c2cccc(O)c2C(=O)C2=C(O)C3(O)C(=O)C(C(N)=O)=C(O)C(N(C)C)C3C(O)C12.Cl (stereo unspecified) [Methacycline HCl] | 0.894 ± 0.32 | 1 ± 0.072
8 | COc1cc(C(=O)NS(=O)(=O)c2ccccc2C)ccc1Cc1cn(C)c2ccc(NC(=O)OC3CCCC3)cc12 [Zafirlukast] | 1.31 ± 0.026 | 0.967 ± 0.023
9 | CCC(C)C(=O)OC1CC(C)C=C2C=CC(C)C(CCC3CC(O)CC(=O)O3)C21 (stereo unspecified) [Lovastatin] | 1.23 ± 0.028 | 0.619 ± 0.019
10 | Nc1ccc(F)cc1NC(=O)c1ccc(CNC(=O)/C=C/c2cccnc2)cc1 [Tucidinostat (Chidamide)] | 0.836 ± 0.38 | 0.606 ± 0.23
11 | CS(=O)(=O)CCNCc1ccc(-c2ccc3ncnc(Nc4ccc(OCc5cccc(F)c5)c(Cl)c4)c3c2)o1.Cc1ccc(S(=O)(=O)O)cc1.Cc1ccc(S(=O)(=O)O)cc1 | 1.18 ± 0.056 | 0.708 ± 0.033
12 | CC(=O)OC[C@H]1O[C@@H]([S-])[C@H](OC(C)=O)[C@@H](OC(C)=O)[C@@H]1OC(C)=O.CCP(CC)CC.[Au+] [Auranofin] | 0.00506 ± 0.12 | 0.0702 ± 0.04
13 | CCCCOc1ccc(C(=O)CCN2CCCCC2)cc1.Cl [Dyclonine HCl] | 1.34 ± 0.43 | 1.12 ± 0.076
14 | COc1cccc2c1C(=O)c1c(O)c3c(c(O)c1C2=O)CC(O)(C(C)=O)CC3OC1CC(N)C(O)C(C)O1.Cl (stereo unspecified) [Daunorubicin HCl] | 0.0902 ± 0.071 | 0.0966 ± 0.039
15 | CC1=C(CC(=O)O)c2cc(F)ccc2/C1=C\c1ccc(S(C)=O)cc1 (stereo unspecified) [Sulindac] | 1.12 ± 0.075 | 0.821 ± 0.32
16 | CNC1CCC(c2ccc(Cl)c(Cl)c2)c2ccccc21.Cl (stereo unspecified) [Sertraline HCl] | 0.338 ± 0.063 | 0.664 ± 0.35
17 | Cc1nccn1CC1CCc2c(c3ccccc3n2C)C1=O.Cl (stereo unspecified) [Ondansetron HCl] | 1.24 ± 0.19 | 1.18 ± 0.093

Row | SMILES | cell viability [1] | cell viability [2]
18 | CNC(=O)C(NC(=O)C(CC(C)C)C(O)C(=O)NO)C(C)(C)C (stereo unspecified) [Marimastat (BB-2516)] | 0.915 ± 0.038 | 1.14 ± 0.19
19 | Nc1cccc2c1C(=O)N(C1CCC(=O)NC1=O)C2=O (stereo unspecified) [Pomalidomide] | 1.5 ± 0.33 | 1.22 ± 0.12
20 | CCN1CCN(Cc2ccc(Nc3ncc(F)c(-c4cc(F)c5nc(C)n(C(C)C)c5c4)n3)nc2)CC1.CS(=O)(=O)O | 0.42 ± 0.27 | 0.415 ± 0.016
21 | C1N2CN3CN1CN(C2)C3 [Methenamine] | 1.09 ± 0.19 | 0.9499 ± 0.009
22 | CC1(C)OC2CC3C4CCC5=CC(=O)C=CC5(C)C4C(O)CC3(C)C2(C(=O)CO)O1 (stereo unspecified) [Desonide] | 0.804 ± 0.24 | 0.683 ± 0.22
23 | O=C(Nc1ccc(O)cc1)c1ccccc1O [Osalmid] | 1.3 ± 0.45 | 1.25 ± 0.1
24 | Cc1cn(-c2cc(NC(=O)c3ccc(C)c(Nc4nccc(-c5cccnc5)n4)c3)cc(C(F)(F)F)c2)cn1 [Nilotinib (AMN-107)] | 1.22 ± 0.089 | 1.135 ± 0.0089
25 | CCC(=O)OCC(=O)C1(OC(=O)CC)C(C)CC2C3CCC4=CC(=O)C=CC4(C)C3(Cl)C(O)CC21C (stereo unspecified) [Beclomethasone dipropionate] | 0.987 ± 0.24 | 0.797 ± 0.12
26 | Cc1c(Cl)cccc1Nc1ncccc1C(=O)O [Clonixin] | 0.814 ± 0.24 | 1.08 ± 0.027
27 | CCN1CCN(Cc2ccc(Nc3ncc(F)c(-c4cc(F)c5nc(C)n(C(C)C)c5c4)n3)nc2)CC1 [Abemaciclib] | 0.668 ± 0.14 | 0.746 ± 0.094
28 | COc1ccnc(CS(=O)c2nc3ccc(-n4cccc4)cc3[nH]2)c1C (stereo unspecified) [Ilaprazole] | 1.17 ± 0.38 | 1.29 ± 0.23
29 | O=C(O)c1cc(N=Nc2ccc(S(=O)(=O)Nc3ccccn3)cc2)ccc1O [Sulfasalazine] | 1.41 ± 0.088 | 1.22 ± 0.16
30 | Cl.N=C1CCCN1Cc1[nH]c(=O)[nH]c(=O)c1Cl [Tipiracil hydrochloride] | 1.14 ± 0.35 | 1.25 ± 0.059
31 | C=CC1=C(C)c2cc3nc(cc4[nH]c(cc5[nH]c(cc1n2)c(C)c5C=C)c(C)c4CCC(=O)O)C(CCC(=O)O)=C3C [Protoporphyrin IX] | 0.345 ± 0.26 | 0.995 ± 0.17
32 | CCCCNC(=O)NS(=O)(=O)c1ccc(C)cc1 [Tolbutamide] | 1.13 ± 0.081 | 1.2 ± 0.16
33 | Cc1cccc(N(C)C(=S)Oc2ccc3ccccc3c2)c1 [Tolnaftate] | 1.38 ± 0.047 | 0.8891 ± 0.0065
